{"source": "PubChem BioAssay (NCI)", "note": "The panel holds about 79,000 compounds, 15% with a hit somewhere; the sample as a whole holds those more often. Unmarked numbers belong to inactive results. Activity calls are given as the source filed them. Cut-off read from the data, not from the text of the source: active = growth inhibition above about 70%; inactive = the rest."}
{"test": "NCI Yeast Anticancer Drug Screen. Data for the CLN2oe strain (AID 163);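 note: 0% = growth of vehicle-only control cultures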", "conditions": "S. cerevisiae CLN2oe strain, at 100.0 µM, hits give high values", "outline": "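Yeast cells carrying a defined cell-cycle control alteration were exposed to test compounds. Growth inhibition was scored against vehicle-treated control cultures.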"}
{"smiles": "Cc1cccc2c(C(O)CBr)cc(-c3ccc(Cl)cc3)nc12", "note": "(stereo not given)", "growth inhibition": "51%"}
{"smiles": "CN(C)C[C@H]1CC[C@@H](CN(C)C)C1=O", "growth inhibition": "64%"}
{"smiles": "CC1=C(SCCO)C(=O)c2ccccc2C1=O", "growth inhibition": "14%"}
{"smiles": "COC(=O)CCNc1c2ccccc2nc2cccc([N+](=O)[O-])c12", "growth inhibition": "98% (active)"}
{"smiles": "CC(/C=C/c1ccc2c(c1)OCO2)[N+](=O)[O-]", "note": "(stereo not given)", "growth inhibition": "99% (active)"}
{"smiles": "COC(=O)C1=C(C)NC(C)=C(C(=O)OCCCN2CCC(c3ccccc3)(c3ccccc3)CC2)C1c1cccc([N+](=O)[O-])c1", "note": "(stereo not given)", "growth inhibition": "84% (active)"}
{"smiles": "CCOC(=O)c1cnc2c(C(F)(F)F)cccc2c1N=[N+]=[N-]", "growth inhibition": "73% (active)"}
{"smiles": "O=[N+]([O-])c1cc2no[n+]([O-])c2cc1N1CCCCC1", "growth inhibition": "97% (active)"}
{"smiles": "COC(=O)c1ccc(NCC2=CC(=O)C=CC2=O)cc1O", "growth inhibition": "93% (active)"}
{"smiles": "CCCCCCCCNC(=O)C1=C(C)NC(C)=C(C(=O)NCCCCCCCC)C1", "growth inhibition": "2%"}
{"smiles": "S=C(Nc1ccc(Cl)c(Cl)c1)SCc1ccc2c(c1)OCO2", "growth inhibition": "93% (active)"}
{"smiles": "O=S(=O)(CCCl)c1ccccc1Cl", "growth inhibition": "97% (active)"}
{"smiles": "Nc1ccccc1CC(O)C(=O)O", "note": "(stereo not given)", "growth inhibition": "42%"}
{"smiles": "CN(C)c1ccc(Sc2ccc3nc(N)nc(N)c3c2)cc1", "growth inhibition": "18%"}
{"smiles": "CC(C)C1=CCC2C(=C1)CCC1C(C)(C(=O)O)CCCC21C", "note": "(stereo not given) (tested in a mixture with another compound)", "growth inhibition": "96% (active)"}
{"smiles": "Cc1ccc(S(=O)(=O)Oc2cc(Cl)c(Cl)cc2Cl)cc1", "growth inhibition": "-18%"}
{"smiles": "CSC(=S)Nc1cc(C)ccn1", "growth inhibition": "74% (active)"}
{"smiles": "CC(C)c1cc(C(C)C)c(O)c(C([O-])[O-])c1.CC(C)c1cc(C(C)C)c(O)c(C([O-])[O-])c1.CC(C)c1cc(C(C)C)c(O)c(C([OH2+])[OH2+])c1.CC(C)c1cc(C(C)C)c(O)c(C([OH2+])[OH2+])c1.[Cu+2].[Cu+2].[OH3+].[OH3+]", "growth inhibition": "83% (active)"}
{"smiles": "Cc1cc(I)ccc1N", "growth inhibition": "86% (active)"}
{"smiles": "CC(Br)C(=O)c1ccc2cc(Br)c3ccccc3c2c1", "note": "(stereo not given)", "growth inhibition": "-1%"}
{"smiles": "O=C(Nc1ccccc1)OCCc1ccc(Cl)c(Cl)c1", "growth inhibition": "58%"}
{"smiles": "O=Cc1cccc2ccc3ccccc3c12", "growth inhibition": "88% (active)"}
{"smiles": "O=[N+]([O-])CC(SCc1ccccc1)c1ccc2c(c1)OCO2", "note": "(stereo not given)", "growth inhibition": "97% (active)"}
{"smiles": "CC1(Cl)CC(O)C2(CC1Br)C1(C)OC1C1OC1(Br)C2(C)C", "note": "(stereo not given)", "growth inhibition": "98% (active)"}
{"smiles": "Cc1cc(O)cc(O)c1N=Nc1ccc([N+](=O)[O-])cc1", "growth inhibition": "55%"}
{"smiles": "CCCCCCCCCCCCCC[N+](C)(CC(=O)[O-])Cc1ccccc1", "note": "(stereo not given)", "growth inhibition": "99% (active)"}
{"smiles": "CC1=NN(c2cccc(Cl)c2)C(=O)C1", "growth inhibition": "20%"}
{"smiles": "CC(=O)OCc1ccc(O)c(C=O)c1", "growth inhibition": "-2%"}
{"smiles": "Cc1ccc2ccc3cccc4ccc1c2c34", "growth inhibition": "13%"}
{"smiles": "Cc1nc(-[n+]2nc(-c3ccncc3)nn2-c2ccccc2)sc1C", "growth inhibition": "14%"}
{"smiles": "C(CCSC1=NCCN1)CSC1=NCCN1", "note": "(tested in a mixture with another compound)", "growth inhibition": "98% (active)"}
{"smiles": "CCCCCCCCCCC(=O)Cl", "growth inhibition": "77% (active)"}
{"smiles": "COC1C=COC2(C)Oc3c(C)c(O)c4c(c3C2=O)/C(=N/C2CCC(O)OC2C)C=C(NC(=O)/C(C)=C\\C(=O)C2CC2C(O)C(C)C(O)C(C)C(OC(C)=O)C1C)C4=O", "note": "(stereo not given)", "growth inhibition": "53%"}
{"smiles": "S=c1[nH]nc(Nc2ccc(Cl)cc2)s1", "growth inhibition": "73% (active)"}
{"smiles": "O=C1CSC(/C=C/c2ccccc2)N1c1ccc(-c2ccc(-n3c(-c4ccccc4)nc4ccccc4c3=O)cc2)cc1", "note": "(stereo not given)", "growth inhibition": "22%"}
{"smiles": "O=C1C=CC(=O)N1c1ccc2c(c1)Cc1cc(NC(=O)C(F)(F)F)ccc1-2", "growth inhibition": "50%"}
{"smiles": "Brc1ccc(-c2cc3c(cc2C2SCCS2)OCO3)cc1", "growth inhibition": "13%"}
{"smiles": "Oc1ccc2ccccc2c1C(c1ccc(Cl)cc1)c1c(O)ccc2ccccc12", "growth inhibition": "82% (active)"}
{"smiles": "C[CH2][Sn]([CH2]C)([O]C(=O)C(OC(C)=O)c1ccccc1)[O]C(=O)C(OC(C)=O)c1ccccc1", "note": "(stereo not given)", "growth inhibition": "90% (active)"}
{"smiles": "Cc1ccc2ccc(O)cc2c1", "growth inhibition": "83% (active)"}
